Lassa entry inh – Lassa virus entry inhibition. Lassa virus pseudotype entry inhibition, cell reporter. Potency, µM (series often up to 37.9 µM), for the others: top-dose activity change, negative = inhibition, usual class: inhibitors. 1.2% of 300,000 active. AID 540256; calls by dose curve; tested in HEK293 cells; note: potency is the fitted concentration of half-maximal effect; % is set by controls: 0 for no effect and ±100 for the full control effect; nearly all actives have a fitted effect of over 50% in size
MARV entry inh – inhibitors of Marburg virus binding or cell entry; Marburg virus pseudotyped entry inhibition, cell reporter; Potency, µM (titrated, usually from 37.8 µM), inactives show top-dose activity change, negative = inhibition, most hits filed as inhibitors; 1.8% of 300,000 active; AID 540276; calls by dose curve; tested in HEK293 cells; note: potency is the fitted concentration of half-maximal effect; % is set by controls: 0 for no effect and ±100 for the full control effect
AMA1-RON2 inh – disrupts binding of P. falciparum AMA1 to RON2; AlphaScreen AMA1-biotinylated RON2 peptide binding; Potency, µM (top dose mostly 58.2 µM), without a hit: top-dose activity change, negative = inhibition, most hits filed as inhibitors; 0.2% of 360,000 active; AID 720542; active = well fitted inhibition curve with a large enough effect; inconclusive = small, poorly fitted or top-dose-only effect; inactive = no such curve, though single readings can be large or run the other way;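 note: potency is the fitted concentration of half-maximal effect; 0% = vehicle wells and -100% = peptide control; nearly all actives have a fitted effect of over 45% in size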
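AMA1 (3D7) with his tag at 25 nM final met compounds first, then biotinylated RON2 peptide at 25 nM; detection used donor plus acceptor beads, 10 µg/mL apiece, read by AlphaScreen after 30 min at room temperature.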
Shiga toxin inh – inhibitors of Shiga toxin in Vero cells. inhibition, % at 38.7 µM. 9.2% of 290,000 active. Vero cells, Shiga toxin protein synthesis inhibition reporter. AID 2315; in the data active = inhibition mostly above about 28%, no sharp cut-off; inactive = mostly below about 43%; note: 0% is about no effect
CHX counter – affects cycloheximide protein synthesis inhibition readout, counter-screen. cell reporter, cycloheximide protein synthesis inhibition counterscreen. max response, %. 12% of 300,000 active. AID 2314; in the data active = max response mostly above about 13%, no sharp cut-off; inactive = mostly below about 14%; note: read at 38.3 µM for the half of the compounds with a filed dose; 0% is about no effect
* = called active by the depositor; i = inactive; ? = inconclusive; nt = no result shown; ! = a repeat was not active; [ ] = another dose, or the depositor's remark. Shown is part of a subset that was picked to be rich in hits.

SMILES	Lassa entry inh	MARV entry inh	AMA1-RON2 inh	Shiga toxin inh	CHX counter
Cc1cc(NC(=O)c2ccc3c(c2)C(=O)N(c2cccc(C)c2C)C3=O)no1	3%	6%	34%	-10	-3
Cc1cc(NCC2CCCCC2)nc2ccccc12	nt	1µM*	0%	51*	38*
N#Cc1ccc(OCC(=O)Nc2ccccc2NS(=O)(=O)c2cccs2)cc1	5%	-4%	-9%	28	2
C#CCN(C[C@@H]1[C@@H](OC(=O)NCC2CCCCC2)[C@@H](OC(=O)NCC2CCCCC2)Cn2c(=O)n(CCCCCC)c(=O)n21)S(=O)(=O)c1ccc(C)cc1	nt	nt	4%	nt	nt
COc1ccc(-c2cc(=NC(CC(C)C)C(=O)O)c3cc(C)ccc3o2)cc1 (stereo not given)	?	-1%	29%	100*	30*
CC(=O)c1ccc(OCC(=O)NC2CCCCCC2)cc1	14%	-10%	2%	nt	nt
O=C(Nc1ccc(C(=O)N2CCCC2)cc1)c1ccccc1	nt	nt	-4%	nt	nt
CC(C)(C)OC(=O)n1cc(/C=N/NC(=O)c2ccco2)c2ccccc21	-19%[46.1 µM]	-2%[46.1 µM]	-7%	68*	37*
CC(C)(C)c1cc(C(=O)O)n(Cc2ccc(Cl)cc2Cl)n1	?	-4%	0%	13	-2
O=C(O)c1ccc(-c2nnc(-c3cccc(Br)c3)o2)cc1	nt	nt	-2%	35*	20*
Cc1ccc(C(=O)Nc2ccc(NC(=O)c3ccc(C)o3)cc2)o1	16%	0%[46.1 µM]	11%	24	9
Clc1ccc(OCCSc2ncccn2)c2ccccc12	22%	13%	20%	91*	39*
Nc1nn(-c2ccccc2)c(N)c1N=Nc1ccccc1	?	?	20%	102*	51*
COc1cccc(-c2cc(=O)c3cc(NC(=O)c4ccc(N(C)C)cc4)ccc3[nH]2)c1	0.92µM*	?	-16%	-13	-8
Cc1ccc(/C=C/c2nc3ccccc3[nH]2)o1	?	?	2%	51*	40*
CCCOc1ccc(C(=O)Nc2ccc3oc(-c4ccncc4)nc3c2)cc1	11%[46.1 µM]	nt	nt	nt	nt
Cc1ccc(NC(=S)N(Cc2cccs2)Cc2cc3cc(C)ccc3[nH]c2=O)cc1	7.1µM*	4.5µM*	12%	-10	-3
COc1cc(NC(=O)CCc2nc3cccnc3n2Cc2cccs2)cc(OC)c1OC	-4%[46.1 µM]	?	nt	nt	nt
CCc1ccc(-c2cc(N)n(-c3ccccc3)n2)cc1	20%[46.1 µM]	-17%[46.1 µM]	-8%	154*	33*
O=C(Nc1nnc(-c2ccccc2SCc2ccccc2F)s1)Nc1ccccc1F	1%	?	-14%	-10	-3
O=C(O)c1ccc(CNCc2cccc(OCc3ccc(F)cc3)c2)cc1	0%[46.1 µM]	11%[46.1 µM]	4%	-8	2
COc1ccc(COC[C@H](C)[C@H](O)[C@@H](C)[C@H]2OC(=O)[C@@H]2C)cc1	nt	nt	6%	-8	10
CCOC(=O)c1cccc(NC(=O)CN2CCN(c3ccc(OC)cc3)CC2)c1	1.1µM*	-12%	-26%	-4	-4
Cc1ccc(C(=O)OCC(=O)c2c[nH]c3ccccc23)cc1NC(=O)c1ccco1	-17%	?	-10%	45	19*
CCOc1ccc(Cn2nnc(C(=O)Nc3cccc(SC)c3)c2N)cc1	21%[46.1 µM]	-2%[46.1 µM]	nt	nt	nt
SMILES	Lassa entry inh	MARV entry inh	AMA1-RON2 inh	Shiga toxin inh	CHX counter
COc1ccc(NC(C)=O)cc1NC(=O)CSc1nnc(-c2ccccc2)n1N	-17%	24%	-5%	60*	18
O=C(CSc1nccn1Cc1ccco1)Nc1cccc(F)c1	2%[46.1 µM]	nt	2%	39*	27*
CCc1nn(CC(=O)NCc2cccc(OC)c2OC)c(=O)c2cc3occc3n12	nt	27%[46.1 µM]	nt	nt	nt
CC(c1ccon1)N(C)C(=O)CCc1nnc(CCCCc2ccccc2)o1 (stereo not given)	-20%[46.1 µM]	-11%[46.1 µM]	-2%	13	0
COc1ccc(CN(C)C(=O)/C=C/[C@H]2O[C@@H](n3cnc4c(N)ncnc43)[C@H](O)[C@@H]2O)cc1OC	nt	nt	12%	nt	nt
CC(C)(C)c1nc2c(C#N)c(-c3ccc(Cl)cc3)ccn2n1	-24%	?	11%	57	25*
COc1ccc(-c2ccc(-c3nnn(CC(=O)N4CCOCC4)n3)cc2)cc1	?	22%	33%	28	23*
COc1ccc2[nH]c(-c3cccc(F)c3)cc(=O)c2c1	8%	-5%	-2%	52*	27*!
COC(=O)c1ccc(/C=C/c2nc3ccccc3c(=O)[nH]2)cc1	?	?	4%	51*	13
O=C(NC(=S)Nc1ccc2ncccc2c1)c1ccccc1	?	?	26%	75*	52*
Cc1ccc(N(C(=O)Cn2nnc3ccccc32)C(C(=O)NCc2ccccc2)c2ccccn2)cc1 (stereo not given)	-16%	?	-11%	-3	-3
CC(C)(C)OC(=O)N1CCC(c2c(C(=O)Nc3ccc4c(c3)OCO4)cnn2-c2ccc(F)cc2F)CC1	-23%[46.1 µM]	nt	nt	nt	nt
Cc1ccc(S(=O)(=O)N2CCCCC2)cc1NC(=O)COC(=O)C1CC2C=CC1C2 (stereo not given)	?	11%	14%	-13	-2
CC(C)OP(=O)(OC(C)C)C(C)NC(=O)Cc1ccccc1 (stereo not given)	21%[46.1 µM]	7%[46.1 µM]	12%	-11	-3
CSc1cccc(NC(=O)CSc2nc3ccccc3o2)c1	-2%	18%	3%	63*	40*
Brc1ccc(Oc2ncc(CN3CCOCC3)s2)cc1	9%	?	11%	41	33*
O=C(NCCCCCCNC(=O)c1cccs1)c1cccs1	1%	13%[46.1 µM]	0%	-7	-3
CC(=O)c1ccc(NC(=O)c2cnn3ccccc23)cc1	nt	nt	-1%	55*	44*
Cc1cc(N2C(=O)C3C4C=CC(C4)C3C2=O)ccc1NC(=O)c1cccs1 (stereo not given)	21%	?	-7%	-10	-3
CN1CCN(C(c2ccc(Cl)cc2)c2cc(Cl)c3cccnc3c2O)CC1 (stereo not given)	10µM*	?	-10%	5	3
O=C(NCCc1ccccc1)c1cccc(S(=O)(=O)N2CCCCC2)c1	-34%	?	-14%	40*	28*
CCC(/C=N/NC(=O)c1ccccc1F)CC	nt	21%[46.1 µM]	-5%	20	6
CC(C)CC(NC(N)=O)C(=O)NCc1ccccc1Cl (stereo not given)	0%[46.1 µM]	-5%[46.1 µM]	10%	36	35*
O=[N+]([O-])c1cc(Br)c(O)c(/C=N/Nc2nnnn2-c2cccc3ccccc23)c1	-1%	26%	26%	18	-2
COc1ccc(Oc2nc3c(c(=O)n(Cc4ccccc4Cl)c(=O)n3C)n2C)cc1	?	1%[46.1 µM]	nt	nt	nt
SMILES	Lassa entry inh	MARV entry inh	AMA1-RON2 inh	Shiga toxin inh	CHX counter
COc1ccc(NC(=O)C(=O)N/N=C/c2cccnc2)cc1	16%[46.1 µM]	1%[46.1 µM]	4%	2	-1
O=C(CNC(=O)c1cccs1)c1ccc(Br)cc1	?	-29%[46.1 µM]	0%	109*	39*
COc1ccc2nc(Nc3nc(CSc4nc5ccccc5[nH]4)cc(=O)[nH]3)nc(C)c2c1	?	11µM*	-6%	-9	-5
C=CCNc1ncnc2c1[nH]c1ccccc12	-13%	-24%	-3%	13	10*
c1ccc2[nH]c(CSc3nc4ccccc4o3)nc2c1	-8%	10%	-1%	137*	42*
Cc1ccc(C(=O)NNC(=O)CCC(=O)Nc2cc(C)on2)cc1	7%	1%	-8%	-16	-3
Cc1ccc2[nH]c(C(=O)Nc3ccccc3)cc2c1	20%[46.1 µM]	?	nt	nt	nt
C/C(=N\NC(=O)c1cccc(N/N=C(\C)c2ccco2)c1)c1ccco1	nt	nt	57%	90*	29*

Assay outcomes (PubChem)
